Screens deposited in PubChem by several laboratories.
tim23-1 inh: inhibits growth of tim23-1 mutant yeast. AID 463212. inhibition, % at 20 µM. S. cerevisiae tim23-1 growth, BacTiter-Glo luminescence, 24 h. 1.3% of 330,000 active;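 active = growth inhibition of the mutant yeast at or above 50%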;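 note: temperature-sensitive mutant grown at 25 °C; plate controls were DMSO-treated mutant yeast for no effect and medium wells lacking yeast for full effect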
PfHsp90 set2: inhibits growth of yeast expressing Plasmodium falciparum Hsp90. AID 504621. inhibition, % at 9.4 µM. 0.32% of 310,000 active. S. cerevisiae expressing PfHsp90, BacTiter-Glo ATP, 48 h; yeast lacking PDR1 and PDR3 efflux regulators;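 active = every replicate shows inhibition above about 80%, whatever the replicate mean, limit read from the data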;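 note: 0% = DMSO neutral controls and 100% = 20 µM radicicol positive controls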
TIM10 inh: inhibits growth of TIM10 yeast strain | S. cerevisiae TIM10 strain growth, BacTiter-Glo luminescence, 24 h | inhibition, % at 10 µM | 1.4% of 330,000 active | AID 463195;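 active = inhibition of 40% or more at the single tested concentration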;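 note: wild-type TIM10 isogenic control strain grown at permissive 25 °C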
SKKanGAS inh: inhibitors of SKKanGAS S. pyogenes growth in kanamycin (SK-promoter or general growth effect); BacTiter-Glo, 6 h; inhibition, % at 7.5 µM; 1.3% of 300,000 active;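 active = mean replicate score, as percent of positive control median, at least 50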;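 note: strain carries kanamycin resistance gene driven by streptokinase promoter and grows in 40 µg/ml kanamycin; loss of luminescence reflects streptokinase promoter inhibition or plain growth inhibition; 0% = median of DMSO wells and 100% = positive control at its reference dose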
EBI2 block: antagonists of human EBI2 receptor. EBI2 beta-arrestin recruitment, luminescence, 7a,25-OHC stimulated. P32249. 0.81% of 360,000 active. inhibition, % at 5 µM. AID 651636; in the data active = inhibition above about 38%;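 note: enzyme fragment complementation signal reports receptor beta-arrestin coupling in cells; 0% = agonist plus DMSO wells and 100% = wells without agonist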
Target sequence (P32249 whole entry, looked up, the tested form may be a part): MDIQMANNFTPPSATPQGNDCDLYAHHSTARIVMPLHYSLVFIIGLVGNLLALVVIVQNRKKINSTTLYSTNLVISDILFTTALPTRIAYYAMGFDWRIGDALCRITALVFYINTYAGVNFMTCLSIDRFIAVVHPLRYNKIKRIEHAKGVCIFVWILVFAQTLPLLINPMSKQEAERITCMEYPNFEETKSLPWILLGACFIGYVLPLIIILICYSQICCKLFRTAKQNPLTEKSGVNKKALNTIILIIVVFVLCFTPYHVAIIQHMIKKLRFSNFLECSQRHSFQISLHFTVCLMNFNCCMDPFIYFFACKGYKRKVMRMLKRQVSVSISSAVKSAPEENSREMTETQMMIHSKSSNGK
tim10-1 inh: growth inhibitors of tim10-1 mutant yeast; S. cerevisiae tim10-1 ts strain growth, BacTiter-Glo, 24 h; inhibition, % at 20 µM; 2.2% of 330,000 active; AID 463190;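 active = inhibition of at least 40%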;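 note: mutant grown at 25 °C; 0% = DMSO wells with yeast and 100% = wells holding no yeast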
tim10-1 conf: confirmation of tim10-1 mutant yeast growth inhibitors. shares compounds with tim10-1 inh. 56% of 7,400 active. S. cerevisiae tim10-1 ts strain growth, BacTiter-Glo, 24 h. AID 463213. inhibition, % at 20 µM;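 active = inhibition of yeast growth at or above a set limit in either of two repeat tests at 20 µM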;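 note: tim10-1 mutant grown at permissive 25 °C to find synthetic lethal compounds; 0% = DMSO yeast wells and 100% = medium wells without yeast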
tim10 confirm: confirmation of TIM10 yeast growth inhibitors; shares compounds with TIM10 inh; S. cerevisiae tim10 strain growth, BacTiter-Glo luminescence, 24 h; 63% of 4,600 active; inhibition, % at 10 µM;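 active = inhibition of yeast growth at or above a set limit in either of two replicates at 10 µM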;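 note: this counterscreen used the strain with wild-type TIM10; 0% = yeast with DMSO and 100% = medium wells lacking yeast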
tim23-1 confirm: tim23-1 yeast growth inhibition, confirmed; shares compounds with tim23-1 inh; S. cerevisiae tim23-1 growth, BacTiter-Glo luminescence, 24 h; inhibition, % at 20 µM; 83% of 4,400 active; AID 463218;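 active = inhibition above about 39% in either of two replicate wells at 20 µM, limit read from the data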;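 note: temperature-sensitive tim23-1 mutant grown at 25 °C; 0% = DMSO wells with yeast and 100% = medium wells without yeast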
The depositor's hits bear a star; / = not tested or not shown. Most compounds without a hit are left out; they make up all but 4.7% or so of the library.

SMILES	tim23-1 inh	PfHsp90 set2	TIM10 inh	SKKanGAS inh	EBI2 block	tim10-1 inh	tim10-1 conf	tim10 confirm	tim23-1 confirm
Cc1cnc2c(N)cc(C)c(C)c2c1	/	/	/	/	-12	/	/	/	/
Cc1cccc(NC(=S)NNC(=O)COc2ccc(Cl)cc2Cl)c1	52*	-22	43*	0	-2	46*	32*	0	42*
COc1ccc(CN2C(=O)CSC2c2ccccn2)cc1 (configuration not stated)	-5	-6	5	0	9	3	/	/	/
C[C@@H]1CN([C@H](C)CO)C(=O)CCCn2nncc2CO[C@H]1CN(C)C(=O)C1CCCCC1	/	/	/	/	-3	/	/	/	/
CN(CC(=O)Nc1cccc(F)c1)C(=O)c1ccc(S(=O)(=O)N2CCCC2)cc1	6	-8	-5	/	-7	-6	/	/	/
CC(C)(C)NC(=O)C(c1ccc(Cl)cc1)N(Cc1ccco1)C(=O)CCl (configuration not stated)	51*	17	37	1	5	53*	38*	/	48*
O=C(Cc1n[nH]c(=O)c2ccccc12)Nc1cc(Cl)ccc1-n1cncn1	12	5	-6	10	3	7	/	/	/
CN1CCN(NC(=O)/C=C/c2cccc(Cl)c2)CC1	6	-2	10	-1	3	3	/	/	/
O=Nc1ccc(NOC(=O)c2ccccc2)cc1	59*	2	46*	-11	-14	44*	54*	53*	70*
CSc1ncccc1C(=O)Nc1nc2ccc(Oc3ccccc3)cc2s1	15	-16	-9	48	-3	16	/	/	/
O=C(Nc1ccc(F)cc1)C(c1cc2ccccc2o1)N1CCN(CC(=O)N2CCCC2)CC1 (configuration not stated)	/	/	/	/	-1	/	/	/	/
O=c1/c(=C/c2ccco2)sc2nc(-c3ccccc3Br)nn12	57*	3	64*	/	4	45*	41*	51*	45*
CC1CCCN(C(=O)c2ccc(-c3ccccc3Cl)o2)C1 (configuration not stated)	29	0	-8	12	-1	33	/	/	/
O=C(O)c1ccccc1-c1cc2ccccc2[nH]1	-3	-13	-11	-3	-10	-21	/	/	/
Cc1cc(NC(=O)C2CC(=O)N(c3cccc(Cl)c3)C2)no1 (configuration not stated)	-4	15	-28	-14	1	-11	/	/	/
O=C(Nc1cccc(Br)c1)c1ccc(CN2CCc3ccccc3C2)cc1	63*	0	44*	11	21	44*	31*	38*	74*
NC(=O)c1ccc[n+]([C@H]2O[C@@H](COP(=O)([O-])OP(=O)(O)OC[C@H]3O[C@@H](n4cnc5c(N)ncnc54)[C@H](O)[C@@H]3O)[C@H](O)[C@@H]2O)c1	71*	88*	59*	/	-3	78*	75*	45*	78*
CSc1ccc(C(=O)/C=C/c2ccc(N)cc2)cc1	39	-17	-37	0	10	13	/	/	/
CC(=O)C1=C(C)NC(SCC(=O)c2ccc(Cl)cc2Cl)=C(C#N)C1c1ccco1 (configuration not stated)	53*	-23	27	18	34	55*	43*	/	50*
O=C(COC(=O)C12CC3CC(CC(Br)(C3)C1)C2)Nc1ccc2[nH]c(=O)[nH]c2c1	-13	1	-39	2	-5	1	/	/	/
COc1ccc2cc3cc(C(=O)NCCN4CCc5ccccc5C4)oc3nc2c1	63*	-31	86*	5	11	75*	68*	-2	36
O=C(c1cn(-c2ccccc2)nc1-c1cccnc1)N1CCCC(C(F)(F)F)C1 (configuration not stated)	13	23	-1	-4	7	1	/	/	/
Clc1ccc(-n2nnnc2Sc2ncnc3sccc23)cc1	70*	-45	2	-9	-51	43*	33*	/	50*
CCN(Cc1ccccc1)C(c1ccccn1)c1nnnn1C(C)(C)CC (configuration not stated)	66*	-1	52*	-3	11	42*	47*	51*	55*
C#CCOCCOCCOCCNc1nc(N2CCN(C(=O)CCCCCCCCCCNC(=O)[C@H](CCCCN)n3cc(CCCC(=O)O)nn3)CC2)nc(N2CCN(C(=O)CCCCCCCCCCNC(=O)[C@H](CCCN=C(N)N)n3cc(C[C@@H](C)CC)nn3)CC2)n1	52*	18	11	4	-4	44*	38*	/	53*
SMILES	tim23-1 inh	PfHsp90 set2	TIM10 inh	SKKanGAS inh	EBI2 block	tim10-1 inh	tim10-1 conf	tim10 confirm	tim23-1 confirm
Cc1cc(NS(=O)(=O)c2ccc(NC(=O)NC3CCCCC3)cc2)no1	-3	/	-11	-2	-1	11	/	/	/
c1ccc2c(CN3CCOCC3)c3ccccc3c(CN3CCOCC3)c2c1	84*	/	61*	0	-7	53*	52*	50*	24
C[C@@H]1C=CC(=O)O[C@@H]1c1ccc(Cl)cc1	56*	/	43*	8	/	45*	41*	41*	40*
O=C1C2C(c3ccccc3)C=CC(c3ccccc3)C2C(=O)N1c1ccncc1 (configuration not stated)	53*	-25	14	4	-6	41*	36*	/	49*
Cc1cc(C)c(C(=O)CC(=O)c2ccccc2Cl)c(O)c1	65*	-6	39	83*	3	48*	36*	/	76*
Cc1cc(Cl)ccc1OCCCC(=O)N1CCCCC1	34	20	20	2	25	24	/	/	/
Nc1cc(=O)[nH]c(SCC(=O)NNC(=O)c2ccccc2)n1	2	/	8	-15	-4	-2	/	/	/
O=C(/C=C/c1ccc([N+](=O)[O-])cc1)NCCc1ccccc1	5	7	-14	-23	7	2	/	/	/
CC(C)(C)OC(=O)N1C(=O)[C@](OC(=O)c2ccccc2)(c2ccc(F)cc2)c2ccccc21	/	/	/	/	19	/	/	/	/
COc1cccc(/C=N/NC(=O)NC23CC4CC(CC(C4)C2)C3)c1O	52*	/	42*	97*	30	52*	17	39*	47*
COc1ccc(/C(N)=N/OC(=O)c2ccc(OC)c([N+](=O)[O-])c2)cc1OC	11	11	10	-2	-1	37	/	/	/
N#CC1=C(N)OC(c2ccccc2)=C(C#N)C1c1ccc2c(c1)OCO2 (configuration not stated)	72*	-35	82*	-2	-3	62*	56*	71*	75*
